The source of these data is PubChem BioAssay (Tox21).

“And” between values parts separate entries of the source, which are not always exact repeats. Identical values can stand only once. Inconclusive results are not listed. Some compounds were tested as several samples or in several runs, with calls that do not always agree. The source made the active and inactive calls. Unless noted, the call rests on the fitted dose curve; in most records, active means well fitted curve in the direction sought with a large enough effect in the repeat runs; inconclusive means weak or mixed curves; inactive means no such curve, though single readings can be large; an effect the other way counts as inactive or inconclusive.

In test [1] the target is Estrogen receptor (Homo sapiens) (UniProt P03372). Kind of test: qHTS assay to identify small molecule antagonists of the estrogen receptor alpha (ER-alpha) signaling pathway using the BG1 cell line in the presence of 0.1 nM 17-beta-estradiol (AID 1259244). Further: nearly all actives have a fitted effect of over 50% in size. Further: potency means the concentration at half of the fitted maximal effect. In short, it runs like this: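 Luciferase signal from VM7Luc4E2 ERE-reporter cells, co-dosed with test compound and 0.1 nM final 17beta-estradiol for 22 h, read with ONE-Glo.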

A short description of test [2]: qHTS assay to identify small molecule phospholipidosis (PLD) inducers (AID 1259344; active means well fitted curve in the direction sought with a large enough effect; an effect the other way counts as inactive or inconclusive). A digest of the protocol: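 Phospholipid accumulation was scored by imaging: fixed, Hoechst-counterstained HepG2 cells stained with LipidTOX Red after 24 h compound exposure at 37 C. Read-outs were pit count and pit intensity per well or per cell, with amiodarone and DMSO controls.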

The nature of test [3]: qHTS assay to identify small molecule HDAC inhibitors (AID 1259364). Further: potency means the concentration at half of the fitted maximal effect.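 Further: wild-type HCT-116 cells with endogenous class I/II HDAC activity; nearly all actives have a fitted effect of over 45% in size.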 In short, it runs like this:
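HCT-116 wt cells, 1,500/well, overnight attach. Compounds (DMSO) 2 h, 37 °C. HDAC-Glo I/II, 30 min RT. Luminescence.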

The nature of test [4]: qHTS assay to identify small molecule HDAC inhibitors - cell viability counter screen (AID 1259365). Further: nearly all actives have a fitted effect of over 50% in size. Further: potency means the concentration at half of the fitted maximal effect. A digest of the protocol:
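Wild-type HCT-116 cells were seeded at 1,500 per well, incubated overnight at 37 C, then exposed to compounds in DMSO for 2hr. Viability was read by CellTiter-Glo luminescence after 30min at room temperature.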

Test [5] is described as follows: qHTS assay to identify small molecule agonists of the sonic hedgehog signaling (Shh) pathway - cell viability counter screen (AID 1259366). Further: nearly all actives have a fitted effect of over 50% in size. Further: potency means the concentration at half of the fitted maximal effect. In short, it runs like this:
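NIH/3T3-derived 3T3 Gli1-Luc cells (stable Gli1-responsive firefly luciferase reporter) were seeded, rested 4 hr at 37 C/5% CO2, then exposed to compounds in DMSO for 24 hr; viability was read by CellTiter-Fluor fluorescence in the same wells.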

A short description of test [6]: qHTS assay to identify small molecule antagonists of the sonic hedgehog signaling (Shh) pathway - cell viability counter screen (AID 1259367). Further: nearly all actives have a fitted effect of over 55% in size. Further: potency means the concentration at half of the fitted maximal effect. A digest of the protocol:
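Viability was read by CellTiter-Fluor fluorescence in the same wells, reagent added 23 hr into compound treatment and incubated 1 hr at 37C. The 3T3 Gli1-Luc reporter cells (2,000/well) received conditioned medium after compound and ran 24 hr.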

A short description of test [7]: qHTS assay to identify small molecule agonists of the sonic hedgehog signaling (Shh) pathway (AID 1259368; calls by dose curve; further: series mostly up to about 92 µM; nearly all actives have a fitted effect of over 15% in size). In short, it runs like this: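 Following a 24 hr incubation with DMSO-dissolved compounds at 37 C, 5% CO2, Gli1-Luc NIH/3T3-derived cells received luciferase reagent for 30 min at room temperature prior to luminescence measurement.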
A short description of test [8]: qHTS assay to identify small molecule antagonists of the sonic hedgehog signaling (Shh) pathway (AID 1259369; calls by dose curve; further: nearly all actives have a fitted effect of over 45% in size; further: potency means the concentration at half of the fitted maximal effect). In short, it runs like this:
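Read-out is luminescence from a firefly luciferase gene controlled by the Gli1 response element, in 3T3Gli1-Luc cells pre-incubated 4hr then exposed to compounds and conditioned medium for 24hr.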

For test [9], the target named is Estrogen receptor beta (Homo sapiens) (UniProt Q92731). Kind of test: qHTS assay to identify small molecule agonists of the estrogen receptor beta (ER-beta) signaling pathway (AID 1259377; active means well fitted activation curve with a large enough effect in the signal ratio in the repeat runs, not every such curve was filed as active; the % refers to the signal ratio). A digest of the protocol:
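ER-beta-UAS-bla HEK293T (GripTite) cells carrying a UAS-driven beta-lactamase reporter, in medium with 2% charcoal-stripped FBS, were exposed to compounds for 16 hr at 37C; LiveBLAzer B/G FRET substrate was then added and fluorescence read after 2 hours at room temperature.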

The target is the same in test [10]. Kind of test: qHTS assay to identify small molecule antagonists of the estrogen receptor beta (ER-beta) signaling pathway (AID 1259378; active means well fitted inhibition curve with a large enough effect in the signal ratio in the repeat runs, not every such curve was filed as active; the % refers to the signal ratio; further: potency means the concentration at half of the fitted maximal effect). In short, it runs like this: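 Antagonist mode: compounds added to beta-lactamase reporter HEK293T ER-beta-UAS cells stimulated with E2 (1nM final), 16 hr at 37C. LiveBLAzer B/G FRET substrate, 2 hours room temperature, fluorescence read-out.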

Test [11] is described as follows: qHTS assay to identify small molecule agonists of the androgen receptor (AR) signaling pathway in the presence of an antagonist - cell viability counter screen (AID 1259379). Further: nearly all actives have a fitted effect of over 25% in size. Further: potency means the concentration at half of the fitted maximal effect. A digest of the protocol: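 Each compound was tested at 15 concentrations on MDA-kb2 cells in the presence of 3.0uM nilutamide. Viability was measured by CellTiter-Fluor fluorescence after a 16 hr incubation at 37C in a CO2-free atmosphere.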

Test [12] is described as follows: qHTS assay to identify small molecule agonists of the estrogen receptor beta (ER-beta) signaling pathway - cell viability counter screen (AID 1259380). Further: nearly all actives have a fitted effect of over 30% in size. Further: potency means the concentration at half of the fitted maximal effect. A digest of the protocol:
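Compounds dissolved in DMSO were pin-transferred onto ER-beta-UAS-bla HEK293T cells that had settled 6 hr, and exposure ran 16 hr at 37C. Following the reporter read, CellTiter-Glo luminescence after 30 min at room temperature indicated cytotoxicity.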

The nature of test [13]: qHTS assay to identify small molecule antagonists of the estrogen receptor beta (ER-beta) signaling pathway - cell viability counter screen (AID 1259382). Further: nearly all actives have a fitted effect of over 55% in size. Further: potency means the concentration at half of the fitted maximal effect. A digest of the protocol: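 CellTiter-Glo ATP luminescence measured after the LiveBLAzer read in the same wells; ER-beta-UAS-bla HEK293T cells, 16 hr compound treatment with 1nM 17-beta-estradiol agonist at 37C, 5% CO2.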

Test [14] addresses Estrogen receptor (Homo sapiens) (UniProt P03372). Kind of test: qHTS assay to identify small molecule agonists of the estrogen receptor alpha (ER-alpha) signaling pathway in the presence of an antagonist (AID 1259383; calls by dose curve; further: top concentration of the series differs between compounds; nearly all actives have a fitted effect of over 15% in size). A digest of the protocol:
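Luminescent ERE-luciferase reporter, VM7Luc4E2 cells (endogenous ER-alpha); 10.0nM ICI-182,780 final; 15-point compound titration; 22hr at 37C; ONE-Glo, 30min RT.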

The nature of test [15]: qHTS assay to identify small molecule agonists or antagonists of the thyroid stimulating hormone receptor (TSHR) signaling pathway - wild type cell line counter screen (AID 1259384; calls by dose curve). In short, it runs like this: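 Counter screen in untransfected Hek293: compounds (15-point titration, triplicate) plus phosphodiesterase inhibitor Ro20-1724 added after 18 h plating; 30 min RT. Intracellular cAMP via competitive d2/cryptate immunoassay, 1 h incubation.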

Test [16] has as its target Thyrotropin receptor (Homo sapiens) (UniProt P16473). Kind of test: qHTS assay to identify small molecule antagonists of the thyroid stimulating hormone receptor (TSHR) signaling pathway (AID 1259385; calls by dose curve; further: nearly all actives have a fitted effect of over 20% in size; further: potency means the concentration at half of the fitted maximal effect). In short, it runs like this: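 Antagonist mode: compound-treated TSHR-expressing HEK293 cells were stimulated with 1.5 ng/mL TSH (final) in presence of Ro20-1724 for 30 min at RT. HTRF cAMP detection after 1 h; each compound tested at 15 concentrations, triplicate.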

Test [17] has as its target Progesterone receptor (Homo sapiens) (UniProt P06401). Kind of test: qHTS assay to identify small molecule antagonists of the progesterone receptor (PR) signaling pathway (AID 1346795; active means well fitted inhibition curve with a large enough effect in the signal ratio in the repeat runs, not every such curve was filed as active; the % refers to the signal ratio). In short, it runs like this:
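PR-UAS-bla HEK293T cells carrying a UAS-driven beta-lactamase reporter were plated in medium with 2% charcoal-stripped FBS and rested 6 hr at 37C. Compounds were added with 1 nM R5020 (final) for 16 hr, then FRET substrate loaded 2 hr at room temperature.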

The nature of test [18]: qHTS assay to identify small molecule agonists of the estrogen receptor alpha (ER-alpha) signaling pathway in the presence of an antagonist - cell viability counter screen (AID 1259386).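 Further: series mostly up to about 92 µM; cells exposed to compounds for 22 h at 37 °C before the viability read; nearly all actives have a fitted effect of over 30% in size.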 In short, it runs like this: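 Using estrogen-depleted VM7Luc4E2 cells, the 15-concentration compound series was applied together with 10.0nM ICI-182,780 and incubated 22hr at 37C/5% CO2. Cell viability was then scored by CellTiter-Fluor.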

Test [19] addresses Progesterone receptor (Homo sapiens) (UniProt P06401). Kind of test: qHTS assay to identify small molecule agonists of the progesterone receptor (PR) signaling pathway (AID 1346784; calls by dose curve; further: nearly all actives have a fitted effect of over 30% in size). In short, it runs like this: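 PR-UAS-bla HEK 293T cells carrying a UAS-driven beta-lactamase reporter were seeded in medium with 2% charcoal-stripped FBS, preincubated 6 hr at 37C, then exposed to compounds in DMSO for 16 hr; agonism was read by LiveBLAzer B/G FRET fluorescence.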
On the % scale 0 is the no-effect control and ±100 the full control effect.

Chain of Thyrotropin receptor (Homo sapiens) (P16473 whole entry, looked up): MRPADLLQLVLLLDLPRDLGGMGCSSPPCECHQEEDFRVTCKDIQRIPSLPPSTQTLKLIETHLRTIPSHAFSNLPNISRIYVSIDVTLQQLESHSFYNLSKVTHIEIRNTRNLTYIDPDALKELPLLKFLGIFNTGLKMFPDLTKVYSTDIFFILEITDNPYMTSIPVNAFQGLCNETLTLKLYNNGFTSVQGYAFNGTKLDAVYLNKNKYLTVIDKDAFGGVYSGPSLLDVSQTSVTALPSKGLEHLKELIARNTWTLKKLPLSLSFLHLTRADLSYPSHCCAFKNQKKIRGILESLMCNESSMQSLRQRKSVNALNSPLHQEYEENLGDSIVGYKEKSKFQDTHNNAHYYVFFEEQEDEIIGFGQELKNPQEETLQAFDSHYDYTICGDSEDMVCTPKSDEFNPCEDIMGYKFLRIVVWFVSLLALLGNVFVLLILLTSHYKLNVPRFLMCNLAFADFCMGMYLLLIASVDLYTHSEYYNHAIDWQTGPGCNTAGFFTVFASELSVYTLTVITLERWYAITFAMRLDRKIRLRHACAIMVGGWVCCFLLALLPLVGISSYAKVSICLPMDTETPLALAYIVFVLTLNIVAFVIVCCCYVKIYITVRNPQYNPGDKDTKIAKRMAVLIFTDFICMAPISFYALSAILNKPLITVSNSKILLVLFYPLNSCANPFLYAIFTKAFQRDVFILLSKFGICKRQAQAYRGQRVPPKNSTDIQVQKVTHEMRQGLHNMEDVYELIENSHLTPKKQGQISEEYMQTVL
Chain of Estrogen receptor beta (Homo sapiens) (Q92731 whole entry, looked up): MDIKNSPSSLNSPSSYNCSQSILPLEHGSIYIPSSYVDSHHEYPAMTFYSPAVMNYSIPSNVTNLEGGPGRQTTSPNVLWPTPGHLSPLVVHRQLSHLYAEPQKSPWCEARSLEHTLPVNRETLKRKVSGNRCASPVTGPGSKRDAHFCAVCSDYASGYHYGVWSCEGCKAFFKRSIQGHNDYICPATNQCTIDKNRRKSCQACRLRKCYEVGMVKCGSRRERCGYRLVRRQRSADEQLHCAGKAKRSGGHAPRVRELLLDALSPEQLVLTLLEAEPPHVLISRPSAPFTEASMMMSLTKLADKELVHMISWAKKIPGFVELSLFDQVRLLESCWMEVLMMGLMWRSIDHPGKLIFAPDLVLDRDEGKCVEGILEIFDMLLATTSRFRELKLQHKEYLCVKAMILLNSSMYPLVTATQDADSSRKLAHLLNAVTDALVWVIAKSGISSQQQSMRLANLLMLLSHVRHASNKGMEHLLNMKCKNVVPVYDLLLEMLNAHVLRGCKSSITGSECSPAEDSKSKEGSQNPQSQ
Chain of Estrogen receptor (Homo sapiens) (P03372 whole entry, looked up): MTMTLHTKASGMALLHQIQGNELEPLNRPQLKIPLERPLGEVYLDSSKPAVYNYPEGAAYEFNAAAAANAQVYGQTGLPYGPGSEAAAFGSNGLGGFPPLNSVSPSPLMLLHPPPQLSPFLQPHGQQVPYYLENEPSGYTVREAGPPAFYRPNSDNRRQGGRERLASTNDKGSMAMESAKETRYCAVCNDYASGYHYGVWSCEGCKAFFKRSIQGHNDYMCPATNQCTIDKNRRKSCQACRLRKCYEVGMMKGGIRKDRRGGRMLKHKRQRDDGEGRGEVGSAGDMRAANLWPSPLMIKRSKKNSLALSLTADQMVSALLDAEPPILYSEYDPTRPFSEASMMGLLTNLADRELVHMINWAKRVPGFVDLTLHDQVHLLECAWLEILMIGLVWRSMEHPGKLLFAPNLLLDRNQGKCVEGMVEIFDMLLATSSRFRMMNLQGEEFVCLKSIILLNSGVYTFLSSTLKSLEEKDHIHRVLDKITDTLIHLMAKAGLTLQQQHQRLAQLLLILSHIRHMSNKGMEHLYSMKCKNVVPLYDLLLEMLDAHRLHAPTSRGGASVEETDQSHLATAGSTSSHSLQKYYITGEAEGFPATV
Chain of Progesterone receptor (Homo sapiens) (P06401 whole entry, looked up): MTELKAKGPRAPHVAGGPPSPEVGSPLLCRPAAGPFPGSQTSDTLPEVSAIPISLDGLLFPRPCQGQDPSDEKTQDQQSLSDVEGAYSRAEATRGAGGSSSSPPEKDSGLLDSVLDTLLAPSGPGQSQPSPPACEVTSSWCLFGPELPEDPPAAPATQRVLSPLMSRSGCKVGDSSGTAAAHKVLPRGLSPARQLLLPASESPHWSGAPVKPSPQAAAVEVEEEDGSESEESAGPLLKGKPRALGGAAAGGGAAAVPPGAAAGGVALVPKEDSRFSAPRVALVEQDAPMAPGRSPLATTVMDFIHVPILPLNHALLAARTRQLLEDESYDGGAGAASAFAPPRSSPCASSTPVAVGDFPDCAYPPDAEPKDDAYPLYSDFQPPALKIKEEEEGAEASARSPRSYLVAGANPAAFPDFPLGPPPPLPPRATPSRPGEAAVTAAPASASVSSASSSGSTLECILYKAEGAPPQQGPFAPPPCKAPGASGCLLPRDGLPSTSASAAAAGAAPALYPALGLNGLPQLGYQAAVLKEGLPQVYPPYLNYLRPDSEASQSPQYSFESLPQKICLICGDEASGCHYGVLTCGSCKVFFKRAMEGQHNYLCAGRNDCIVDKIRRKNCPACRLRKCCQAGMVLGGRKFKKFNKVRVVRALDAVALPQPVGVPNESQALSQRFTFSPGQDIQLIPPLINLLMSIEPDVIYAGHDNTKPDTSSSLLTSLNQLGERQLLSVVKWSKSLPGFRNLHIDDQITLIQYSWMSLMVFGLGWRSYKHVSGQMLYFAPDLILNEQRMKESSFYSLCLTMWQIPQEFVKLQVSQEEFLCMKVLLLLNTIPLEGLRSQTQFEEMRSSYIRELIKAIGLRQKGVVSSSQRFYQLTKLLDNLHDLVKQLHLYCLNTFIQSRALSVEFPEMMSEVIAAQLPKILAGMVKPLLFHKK

For the compound `CCNc1nc(Cl)nc(NCC)n1`, the Potency result in [1], in test [3], in test [4], in [5], in [6] and in test [10] was “inactive” throughout. In addition, the Potency result in test [11], in test [12], in [13], in test [14], in test [15] and in test [16] was “inactive” in each case. Further, the Potency result in [17] was “inactive”. Further, the call in [2], in [7] and in [9] was inactive. In addition, in [8], the Potency was 2.16 µM (active) and inactive.
On to `O=C(O)C(Cl)(Cl)Cl`, for which the result in test [2] and in test [7] was inactive. Also, the Potency result in test [3], in [4], in [5], in [6], in test [8] and in test [11] was “inactive” in each case. Moreover, the Potency entry in test [12], in test [13], in test [15], in [16] and in test [17] was “inactive” each time.
Take `Nc1ccc(-c2ccc(N)c(Cl)c2)cc1Cl`: the Potency in [1] was 48.6 µM (active); in test [3] it was “inactive and 27.3 µM (active)”; in [5] it was “inactive and 7.18 µM (active) and 30.6 µM (active)”; in [6], 2.27 µM (active) and 8.63 µM (active); in test [8] it was 2.74 µM (active) and 1.01 µM (active); in test [10], 25.5 µM (active) and 30.6 µM (active). The Potency entry in test [11] is “inactive and 54.5 µM (active)”; in test [12], 30.6 µM (active); in test [13], 61.1 µM (active); in test [16] it was “inactive and 57 µM (active)”. Besides, the Potency entry in test [4], in test [14], in test [15] and in [18] was “inactive” throughout. Moreover, the compound was called inactive in [7].
In the case of `CC[N+]1(C)CCCC1`, the Potency entry in test [3], in test [4], in test [5], in test [6], in [12] and in [13] was “inactive” in each case. Moreover, the Potency entry in test [17] was “inactive”. For the same compound, in test [7], the result was inactive. The Potency in test [8] was 39.5 µM (active) and inactive; in test [11] it was “inactive and 61.3 µM (active)”.
Turning to `CCCC[n+]1ccc(C)cc1`, the Potency entry in test [3] and in test [11] was “inactive” each time. Also, the Potency result in [4] is “inactive and 60.8 µM (active)”; in [5], “inactive and 60.8 µM (active)”; in test [6] it was “inactive and 60.8 µM (active)”; in test [8] it was “inactive and 24.2 µM (active) and 13.7 µM (active)”; in [12] it was “inactive and 60.8 µM (active)”; in test [13], “inactive and 60.8 µM (active)”. The result in test [7] was inactive.
Consider `CCCC[N+]1(C)CCCCC1`, for which the Potency result in test [3], in test [4], in [5], in [6], in test [8] and in [11] was “inactive” in each case. The Potency result in [12], in test [13], in [15], in test [16], in test [19] and in test [17] was “inactive” throughout. In addition, the compound was called inactive in [7].
In the case of `CCCCCCCCn1cc[n+](C)c1`, the Potency result in [3], in test [4], in test [5], in [6], in test [13] and in [15] was “inactive” throughout. Moreover, the Potency result in test [16] and in [17] was “inactive” throughout. In test [7], the call was inactive. The Potency is 215 nM (active) and 174 nM (active) in [8]; 4.85 µM (active) [middle of 4 runs] in test [11].
`CCCC[n+]1ccccc1C`: the Potency result in test [3], in test [4], in test [5], in [6], in [8] and in test [11] was “inactive” in each case. Also, the Potency result in [12], in test [13], in [18] and in test [17] was “inactive” each time. Moreover, the compound was called inactive in test [7].
